Among the data in PubChem BioAssay are activity values, retold here.

The target of one assay is Tumor necrosis factor receptor superfamily member 10B (Homo sapiens) (UniProt O14763). The experiment in a line: viability loss of caspase-8 NB7 cells with TRAIL – with/without TRAIL, luminescence panel, confirmation (AID 651596). The following applies: NB7 neuroblastoma + caspase-8, TRAIL sensitization, NB7 Caspase-8, with TRAIL, mean of runs, at 10 µM, stronger effect = higher value.
Sequence of Tumor necrosis factor receptor superfamily member 10B (Homo sapiens) (O14763 whole entry, looked up): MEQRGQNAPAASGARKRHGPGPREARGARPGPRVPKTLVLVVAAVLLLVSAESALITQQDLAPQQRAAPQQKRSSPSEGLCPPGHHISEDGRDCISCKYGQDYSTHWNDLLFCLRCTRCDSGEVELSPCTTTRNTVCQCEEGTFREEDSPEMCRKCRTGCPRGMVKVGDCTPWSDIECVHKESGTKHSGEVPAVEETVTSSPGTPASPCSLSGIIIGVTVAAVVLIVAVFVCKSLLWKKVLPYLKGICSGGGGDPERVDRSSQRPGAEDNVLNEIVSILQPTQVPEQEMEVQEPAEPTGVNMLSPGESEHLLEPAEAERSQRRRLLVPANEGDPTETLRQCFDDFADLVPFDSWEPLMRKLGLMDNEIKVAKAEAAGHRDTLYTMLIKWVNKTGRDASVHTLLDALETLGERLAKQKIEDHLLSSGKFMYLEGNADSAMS
Take `CCOC(=O)C1=C(CC)Nc2ccccc2N=C1NC(=O)Nc1ccc(Cl)c(Cl)c1`: the activity amounted to 63.9%.

With `COc1ccc(-c2cc(-c3nc4ccccn4c3NCc3ccccc3)ccc2OC)cc1`, the activity is 93.2%.

In the case of `Cc1cccc(N(Cc2cc(=O)[nH]c3ccccc23)C(=O)CCl)c1`, the activity turned out to be 98.3%.

`COc1ccc(OC)c(N(CCN2C(=O)c3ccccc3C2=O)C(=O)CCl)c1`: the activity is 98.7%.

As to `O=C(COC(=O)c1ccccc1C(=O)c1ccc(Cl)c([N+](=O)[O-])c1)NC1CCCCCC1`, the activity came to 98.1%.

For the molecule `Cn1ncc2c(O/N=C(\N)c3ccc(C(C)(C)C)cc3)ncnc21`, the activity was 98.5%.

Tested on in a further assay: not listed separately
The description is as above. The following applies: NB7 neuroblastoma + caspase-8, without TRAIL, NB7 Caspase-8, without TRAIL, mean of runs, at 10 µM.
With `CCOC(=O)C1=C(CC)Nc2ccccc2N=C1NC(=O)Nc1ccc(Cl)c(Cl)c1`, the activity was 64.3%.

With `COc1ccc(-c2cc(-c3nc4ccccn4c3NCc3ccccc3)ccc2OC)cc1`, the activity is 88.6%.

Regarding `Cc1cccc(N(Cc2cc(=O)[nH]c3ccccc23)C(=O)CCl)c1`, the activity was 98.5%.

On to `COc1ccc(OC)c(N(CCN2C(=O)c3ccccc3C2=O)C(=O)CCl)c1`, for which the activity came out at 97.6%.

Consider `O=C(COC(=O)c1ccccc1C(=O)c1ccc(Cl)c([N+](=O)[O-])c1)NC1CCCCCC1`, for which the activity turned out to be 97.2%.

Consider `Cn1ncc2c(O/N=C(\N)c3ccc(C(C)(C)C)cc3)ncnc21`, for which the activity was 98.8%.
